Laboratory results from the supplement of paper PMC10849652.
About 7,900 targets were measured; listed, in parts, are those with a hit and a random draw of the rest. About 0.6% of all pairs of compound and target were hits. A number with no mark means an inactive call.

What was measured:
Test in all cases: log2 fold change, soluble protein after heating vs DMSO (PISA); higher = thermal stabilisation; K562 cells, 10 uM, 30 min; active = over 0.2 and 3.5 SD of the protein, either way, in both replicates (recomputed)
erlotinib = compound: C#Cc1cccc(Nc2ncnc3cc(OCCOC)c(OCCOC)cc23)c1 [erlotinib]
Procedure, shortened: (§1)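 K562 cells (2×10^6 cells/mL) were treated with 10 μM compound for 30 min, and aliquots were heated for 3 min over 48°C-58°C. Pooled aliquots were extracted in PBS with 0.5% NP-40 at 4°C, and the supernatant after 21,000xg for 90 min was measured by TMTpro 16plex LC-MS/MS with channel sums equalised. Reported thermal stability, relative to control samples and from duplicates, is a log2 fold change.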

[1] = compound: C/C(=N\NC(=O)C1=CC(=CC=C1)S(=O)(=O)N2CCOCC2)/C3=C(C=CC(=C3)Cl)O
Procedure, shortened: as §1

[2] = compound: C1=CC(=C(C=C1Cl)C2=NC3=NC=CN=C3C(=N2)NC4=CC=NC=C4)F
Procedure, shortened: as §1

[3] = compound: C1=CC(=CC=C1C2=NC3=C(N2)C=C(C=C3)C(=O)N)OC4=CC=C(C=C4)Cl
Procedure, shortened: as §1

[4] = compound: C1=CC2=C(C=CC(=C2)/C=C\3/C(=O)NC(=NCC4=CC=CS4)S3)N=C1
Procedure, shortened: as §1

[5] = compound: C1=CC2=NC=CN=C2C=C1/C=C/3\C(=O)NC(=O)S3
Procedure, shortened: as §1

[6] = compound: C1=CC=C(C=C1)C2=NC(=C(N2)C3=CC=NC=C3)C4=CC(=C(C=C4)Cl)O
Procedure, shortened: as §1

[7] = compound: C1=CC=C2C(=C1)C3=NNC4=CC=CC(=C43)C2=O
Procedure, shortened: as §1

[8] = compound: C1CCN(C1)C(=O)NC2=CC=CC(=C2)NC3=NC=C(C(=N3)NCCC4=CN=CN4)Br
Procedure, shortened: as §1

[9] = compound: C1CN(CCC1(CC2=CC=C(C=C2)Cl)N)C3=NC=NC4=C3C=CN4
Procedure, shortened: as §1

IRAK-1-4 Inhibitor I = compound: C1COCCN1CCN2C3=CC=CC=C3N=C2NC(=O)C4=CC(=CC=C4)[N+](=O)[O-] [IRAK-1-4 Inhibitor I]
Procedure, shortened: as §1

ibrutinib = compound: C=CC(=O)N1CCC[C@@H](n2nc(-c3ccc(Oc4ccccc4)cc3)c3c(N)ncnc32)C1 [ibrutinib]
Procedure, shortened: as §1

[10] = compound: CC(=O)c1cnc2ccc(-c3cc(Cl)c(O)c(Cl)c3)nc2c1N[C@H]1CC[C@H](CN(C)C)CC1
Procedure, shortened: as §1

ralimetinib = compound: CC(C)(C)Cn1c(N)nc2ccc(-c3[nH]c(C(C)(C)C)nc3-c3ccc(F)cc3)nc21 [ralimetinib]
Procedure, shortened: as §1

[11] = compound: CC(C)(O)CC(=O)NCCn1ccc2ncnc(Nc3ccc(Oc4cccc(C(F)(F)F)c4)c(Cl)c3)c21
Procedure, shortened: as §1

[12] = compound: CC(C)C1=C2N=C(C=C(N2N=C1)NCC3=CC=CC=C3)NCCCCCCN
Procedure, shortened: as §1

[13] = compound: CC(C)C[C@@H](C=O)NC(=O)[C@H](CC(C)C)NC(=O)[C@H](CC(C)C)NC(=O)OCc1ccccc1
Procedure, shortened: as §1

pinometostat = compound: CC(C)N(C[C@H]1O[C@@H](n2cnc3c(N)ncnc32)[C@H](O)[C@@H]1O)[C@H]1C[C@@H](CCc2nc3cc(C(C)(C)C)ccc3[nH]2)C1 [pinometostat]
Procedure, shortened: as §1

[14] = compound: CC1=C(C(CC(=O)N1)C2=CC=C(C=C2)C(F)(F)F)C(=O)NC3=C(C=C4C(=C3)C=NN4)F
Procedure, shortened: as §1

[15] = compound: CC1=C(C2=C(C=C1)C(=O)C3=CC=CC=C3N2CCCN)C
Procedure, shortened: as §1

Chain of UniProt Q15582 (Q15582 whole entry, looked up): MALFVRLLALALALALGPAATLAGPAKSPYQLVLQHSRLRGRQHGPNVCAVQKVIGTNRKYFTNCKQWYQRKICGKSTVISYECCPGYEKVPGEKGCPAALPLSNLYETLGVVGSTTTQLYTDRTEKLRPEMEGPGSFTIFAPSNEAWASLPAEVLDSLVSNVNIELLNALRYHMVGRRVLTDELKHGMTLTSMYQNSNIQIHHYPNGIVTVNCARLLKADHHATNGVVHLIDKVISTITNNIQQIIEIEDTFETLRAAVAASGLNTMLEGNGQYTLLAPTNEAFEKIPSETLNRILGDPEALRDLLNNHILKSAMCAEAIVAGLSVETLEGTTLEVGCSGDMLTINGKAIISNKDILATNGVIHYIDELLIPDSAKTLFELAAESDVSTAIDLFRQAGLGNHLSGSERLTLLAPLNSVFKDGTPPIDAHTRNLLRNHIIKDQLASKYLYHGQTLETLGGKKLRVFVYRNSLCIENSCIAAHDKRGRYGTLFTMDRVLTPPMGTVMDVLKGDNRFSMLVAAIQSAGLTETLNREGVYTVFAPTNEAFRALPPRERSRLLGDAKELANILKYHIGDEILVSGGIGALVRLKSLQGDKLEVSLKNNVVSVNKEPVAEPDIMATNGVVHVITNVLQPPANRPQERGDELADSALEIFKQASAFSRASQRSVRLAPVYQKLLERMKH
Chain of UniProt Q13586 (Q13586 whole entry, looked up): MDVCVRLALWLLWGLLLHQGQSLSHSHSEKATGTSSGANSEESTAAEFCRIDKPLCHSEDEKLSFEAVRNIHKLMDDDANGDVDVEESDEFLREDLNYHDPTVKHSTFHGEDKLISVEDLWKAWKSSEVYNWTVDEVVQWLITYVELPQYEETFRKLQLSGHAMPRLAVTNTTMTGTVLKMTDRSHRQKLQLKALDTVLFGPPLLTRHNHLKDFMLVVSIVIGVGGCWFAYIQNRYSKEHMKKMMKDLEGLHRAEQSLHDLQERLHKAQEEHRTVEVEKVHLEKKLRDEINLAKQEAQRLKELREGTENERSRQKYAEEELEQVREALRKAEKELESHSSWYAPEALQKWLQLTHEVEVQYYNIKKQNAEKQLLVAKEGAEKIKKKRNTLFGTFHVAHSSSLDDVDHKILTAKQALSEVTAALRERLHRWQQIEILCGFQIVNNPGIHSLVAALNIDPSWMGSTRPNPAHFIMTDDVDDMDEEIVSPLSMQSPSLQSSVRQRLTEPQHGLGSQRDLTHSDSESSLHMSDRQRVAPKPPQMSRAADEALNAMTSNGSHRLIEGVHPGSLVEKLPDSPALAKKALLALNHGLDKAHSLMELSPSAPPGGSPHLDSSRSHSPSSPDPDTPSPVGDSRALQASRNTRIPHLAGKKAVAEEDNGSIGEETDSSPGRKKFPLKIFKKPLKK
Chain of UniProt P51571 (P51571 whole entry, looked up): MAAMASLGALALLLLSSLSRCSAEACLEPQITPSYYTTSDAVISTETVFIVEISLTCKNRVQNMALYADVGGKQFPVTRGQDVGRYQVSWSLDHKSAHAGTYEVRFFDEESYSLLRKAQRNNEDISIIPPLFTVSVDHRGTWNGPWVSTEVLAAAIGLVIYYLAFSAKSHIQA
Chain of UniProt O95926 (O95926 whole entry, looked up): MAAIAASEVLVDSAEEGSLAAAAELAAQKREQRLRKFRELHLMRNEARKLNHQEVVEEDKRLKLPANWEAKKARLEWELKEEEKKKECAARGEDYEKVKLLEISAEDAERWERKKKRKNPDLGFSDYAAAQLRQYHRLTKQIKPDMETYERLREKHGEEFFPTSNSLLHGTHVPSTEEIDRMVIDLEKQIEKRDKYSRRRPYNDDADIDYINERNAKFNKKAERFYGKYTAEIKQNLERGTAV
Chain of UniProt Q9H254 (Q9H254 whole entry, looked up): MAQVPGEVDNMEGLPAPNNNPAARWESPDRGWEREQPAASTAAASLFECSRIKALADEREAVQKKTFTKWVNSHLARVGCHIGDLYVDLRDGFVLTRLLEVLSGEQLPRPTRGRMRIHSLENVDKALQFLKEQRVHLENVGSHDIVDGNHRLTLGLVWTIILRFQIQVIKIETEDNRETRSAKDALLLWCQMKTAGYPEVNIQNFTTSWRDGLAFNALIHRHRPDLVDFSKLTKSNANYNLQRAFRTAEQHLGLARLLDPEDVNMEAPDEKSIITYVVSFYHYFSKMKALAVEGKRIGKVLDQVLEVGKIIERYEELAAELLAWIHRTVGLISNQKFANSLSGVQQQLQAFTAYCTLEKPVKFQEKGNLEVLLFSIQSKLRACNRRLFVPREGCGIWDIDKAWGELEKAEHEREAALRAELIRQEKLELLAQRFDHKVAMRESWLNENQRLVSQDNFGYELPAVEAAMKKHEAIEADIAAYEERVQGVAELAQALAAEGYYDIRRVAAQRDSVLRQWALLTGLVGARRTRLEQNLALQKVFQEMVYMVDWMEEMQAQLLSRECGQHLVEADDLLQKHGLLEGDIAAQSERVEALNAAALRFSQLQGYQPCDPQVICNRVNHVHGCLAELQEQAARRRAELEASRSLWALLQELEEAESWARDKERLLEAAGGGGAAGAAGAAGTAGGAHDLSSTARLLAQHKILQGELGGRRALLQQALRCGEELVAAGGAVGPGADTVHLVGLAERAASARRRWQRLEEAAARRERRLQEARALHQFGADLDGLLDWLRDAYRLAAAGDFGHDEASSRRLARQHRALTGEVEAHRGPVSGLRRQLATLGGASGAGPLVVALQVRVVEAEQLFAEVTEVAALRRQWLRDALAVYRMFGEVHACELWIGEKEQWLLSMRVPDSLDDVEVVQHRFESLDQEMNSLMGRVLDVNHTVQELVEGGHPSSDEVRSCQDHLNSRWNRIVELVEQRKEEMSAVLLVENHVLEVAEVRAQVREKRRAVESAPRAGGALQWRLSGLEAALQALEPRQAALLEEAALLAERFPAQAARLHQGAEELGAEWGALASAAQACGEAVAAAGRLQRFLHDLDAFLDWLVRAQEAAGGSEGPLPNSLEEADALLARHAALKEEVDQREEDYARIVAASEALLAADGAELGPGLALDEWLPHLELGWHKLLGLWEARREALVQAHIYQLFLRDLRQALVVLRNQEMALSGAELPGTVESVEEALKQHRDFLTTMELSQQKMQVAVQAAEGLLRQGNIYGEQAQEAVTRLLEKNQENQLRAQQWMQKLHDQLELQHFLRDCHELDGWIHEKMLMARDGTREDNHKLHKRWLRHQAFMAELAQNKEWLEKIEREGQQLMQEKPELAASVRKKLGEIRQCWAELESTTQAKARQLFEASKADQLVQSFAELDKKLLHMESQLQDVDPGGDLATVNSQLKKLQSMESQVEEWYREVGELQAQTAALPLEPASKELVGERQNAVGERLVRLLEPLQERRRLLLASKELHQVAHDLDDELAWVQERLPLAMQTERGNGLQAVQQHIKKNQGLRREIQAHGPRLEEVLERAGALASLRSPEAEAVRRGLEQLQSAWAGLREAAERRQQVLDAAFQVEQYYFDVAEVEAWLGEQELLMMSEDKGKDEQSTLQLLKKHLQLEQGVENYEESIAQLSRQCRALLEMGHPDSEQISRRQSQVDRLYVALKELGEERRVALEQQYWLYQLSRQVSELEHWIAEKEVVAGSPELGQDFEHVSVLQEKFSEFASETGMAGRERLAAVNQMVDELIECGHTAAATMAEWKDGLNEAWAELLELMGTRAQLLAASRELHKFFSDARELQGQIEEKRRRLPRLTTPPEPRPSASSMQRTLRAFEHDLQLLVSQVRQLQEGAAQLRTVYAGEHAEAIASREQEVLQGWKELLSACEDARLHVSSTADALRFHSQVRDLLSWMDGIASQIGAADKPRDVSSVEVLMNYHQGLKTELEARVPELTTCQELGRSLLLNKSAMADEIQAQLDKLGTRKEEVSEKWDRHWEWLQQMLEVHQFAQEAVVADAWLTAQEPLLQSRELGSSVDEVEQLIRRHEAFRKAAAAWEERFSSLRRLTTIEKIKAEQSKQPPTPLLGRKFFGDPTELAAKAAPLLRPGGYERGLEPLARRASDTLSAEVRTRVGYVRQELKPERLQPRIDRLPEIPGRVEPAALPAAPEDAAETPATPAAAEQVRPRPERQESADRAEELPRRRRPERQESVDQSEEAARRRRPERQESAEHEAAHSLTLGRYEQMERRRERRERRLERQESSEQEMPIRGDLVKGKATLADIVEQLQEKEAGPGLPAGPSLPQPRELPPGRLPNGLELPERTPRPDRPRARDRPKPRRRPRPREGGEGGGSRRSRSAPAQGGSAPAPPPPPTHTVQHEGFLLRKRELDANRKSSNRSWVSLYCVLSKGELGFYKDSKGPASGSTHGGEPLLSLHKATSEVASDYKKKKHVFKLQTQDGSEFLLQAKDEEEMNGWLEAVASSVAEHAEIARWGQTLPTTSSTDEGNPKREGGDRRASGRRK
Chain of UniProt P15907 (P15907 whole entry, looked up): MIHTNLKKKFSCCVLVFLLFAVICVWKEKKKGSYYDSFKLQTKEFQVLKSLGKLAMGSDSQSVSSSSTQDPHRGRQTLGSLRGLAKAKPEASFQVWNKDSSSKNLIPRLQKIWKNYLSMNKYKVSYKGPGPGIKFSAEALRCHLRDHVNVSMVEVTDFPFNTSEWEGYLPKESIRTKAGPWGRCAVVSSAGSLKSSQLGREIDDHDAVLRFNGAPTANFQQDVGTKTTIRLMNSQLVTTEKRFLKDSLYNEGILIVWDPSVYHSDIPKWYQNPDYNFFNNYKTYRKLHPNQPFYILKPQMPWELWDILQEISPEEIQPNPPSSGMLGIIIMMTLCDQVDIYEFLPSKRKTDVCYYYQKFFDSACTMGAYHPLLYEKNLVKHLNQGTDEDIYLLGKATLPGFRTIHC

| Target | log2 fold change (erlotinib) | log2 fold change [1] | log2 fold change [2] | log2 fold change [3] | log2 fold change [4] | log2 fold change [5] | log2 fold change [6] | log2 fold change [7] | log2 fold change [8] | log2 fold change [9] | log2 fold change (IRAK-1-4 Inhibitor I) | log2 fold change (ibrutinib) | log2 fold change [10] | log2 fold change (ralimetinib) | log2 fold change [11] | log2 fold change [12] | log2 fold change [13] | log2 fold change (pinometostat) | log2 fold change [14] | log2 fold change [15] |
| --- | --- | --- | --- | --- | --- | --- | --- | --- | --- | --- | --- | --- | --- | --- | --- | --- | --- | --- | --- | --- |
| SP3 (UniProt Q02447) | 0.034 | -0.028 | 0 | 0.059 | 0.003 | -0.051 | -0.053 | -0.066 | -0.065 | -0.1 | -0.129 | 0.003 | -0.007 | 0 | 0.022 | -0.006 | 0.054 | 0.026 | 0.114 | 0.607 (active) |
| ST6GAL1 (UniProt P15907) | 0.053 | 0.006 | 0.017 | 0.022 | -0.033 | -0.009 | 0.064 | 0.048 | -0.064 | 0.041 | -0.01 | 0.002 | 0.021 | 0.041 | 0.058 | -0.051 | -0.009 | 0.024 | 0.02 | 0.011 |
| SRRM2 (UniProt Q9UQ35) | 0.067 | 0.095 | -0.136 | 0.07 | -0.123 | 0.014 | -0.044 | -0.073 | -0.061 | -0.128 | -0.074 | -0.015 | -0.326 | 0.063 | 0.01 | -0.258 | 0.002 | 0.005 | -0.005 | -0.181 |
| SPTBN4 (UniProt Q9H254) | 0.29 | 0 | -0.045 | 0.078 | 0.066 | -0.027 | 0.035 | 0.061 | 0.066 | -0.05 | -0.008 | 0.1 | -0.06 | -0.032 | -0.025 | -0.671 (active) | -0.07 | -0.007 | 0.024 | -0.016 |
| SSR4 (UniProt P51571) | -0.016 | 0.055 | 0.041 | 0.051 | 0.059 | 0.007 | -0.031 | -0.002 | 0 | -0.025 | 0.003 | 0.032 | -0.033 | 0.049 | -0.034 | -0.03 | 0.032 | -0.028 | -0.015 | 0.09 |
| SYF2 (UniProt O95926) | -0.042 | -0.054 | -0.052 | 0.05 | -0.054 | 0.069 | 0.023 | -0.097 | -0.024 | 0.122 | -0.063 | 0.056 | 0.411 (active) | -0.019 | 0.049 | 0.327 | 0.199 | 0.072 | 0.023 | 0.382 (active) |
| SLIRP (UniProt Q9GZT3) | 0.019 | 0.205 | 0.27 | -0.014 | 0.067 | 0.093 | 0.023 | -0.187 | -0.013 | -0.028 | 0.004 | 0.035 | -0.192 | -0.027 | -0.239 | -0.02 | 0.393 (active) | -0.016 | 0.088 | -0.342 |
| SUGP1 (UniProt Q8IWZ8) | 0.039 | 0.093 | -0.027 | -0.029 | -0.01 | 0.005 | 0 | -0.012 | -0.03 | -0.001 | 0.008 | -0.024 | -0.08 | -0.023 | -0.003 | -0.127 | 0.061 | -0.017 | 0.011 | -0.003 |
| TGFBI (UniProt Q15582) | 0.003 | -0.018 | 0.054 | 0.009 | 0.132 | 0.034 | 0.009 | -0.133 | -0.037 | 0.029 | 0.026 | 0.149 | 0.045 | -0.099 | 0.244 | -0.044 | 0.05 | -0.092 | 0.115 | -0.039 |
| TBRG4 (UniProt Q969Z0) | 0.072 | 0.18 | 0.046 | -0.154 | 0.063 | -0.056 | 0.056 | -0.201 | -0.07 | -0.036 | -0.031 | 0 | -0.188 | -0.134 | -0.578 (active) | -0.624 | -0.038 | -0.014 | 0.029 | -0.171 |
| STIM1 (UniProt Q13586) | -0.015 | 0.01 | 0.043 | 0.014 | 0.039 | -0.007 | -0.025 | -0.067 | -0.003 | 0.016 | 0.006 | 0.007 | -0.06 | -0.036 | -0.067 | -0.33 (active) | 0.034 | -0.011 | 0.006 | 0.067 |
| SNX5 (UniProt Q9Y5X3) | 0.033 | 0.09 | 0.042 | 0.022 | 0.057 | -0.024 | -0.05 | -0.038 | 0.077 | -0.009 | 0.042 | 0.019 | -0.167 | -0.038 | -0.304 (active) | -0.224 | 0.005 | 0.027 | 0.018 | -0.026 |
